Assay outcomes from PubChem BioAssay.
TDP1 inh = blocks human tyrosyl-DNA phosphodiesterase 1. Q9NUW8. recombinant TDP1, AlphaScreen DNA substrate cleavage. Potency, µM (top dose mostly 130 µM), for the others: at the highest dose activity change, negative = inhibition, actives largely listed as inhibitors. 350,000 tested, 0.28% active. AID 485290; note: potency is the fitted concentration of half-maximal effect; % is set by controls: 0 for no effect and ±100 for the full control effect; nearly all actives have a fitted effect of over 40% in size
Target sequence (Q9NUW8 whole entry, looked up): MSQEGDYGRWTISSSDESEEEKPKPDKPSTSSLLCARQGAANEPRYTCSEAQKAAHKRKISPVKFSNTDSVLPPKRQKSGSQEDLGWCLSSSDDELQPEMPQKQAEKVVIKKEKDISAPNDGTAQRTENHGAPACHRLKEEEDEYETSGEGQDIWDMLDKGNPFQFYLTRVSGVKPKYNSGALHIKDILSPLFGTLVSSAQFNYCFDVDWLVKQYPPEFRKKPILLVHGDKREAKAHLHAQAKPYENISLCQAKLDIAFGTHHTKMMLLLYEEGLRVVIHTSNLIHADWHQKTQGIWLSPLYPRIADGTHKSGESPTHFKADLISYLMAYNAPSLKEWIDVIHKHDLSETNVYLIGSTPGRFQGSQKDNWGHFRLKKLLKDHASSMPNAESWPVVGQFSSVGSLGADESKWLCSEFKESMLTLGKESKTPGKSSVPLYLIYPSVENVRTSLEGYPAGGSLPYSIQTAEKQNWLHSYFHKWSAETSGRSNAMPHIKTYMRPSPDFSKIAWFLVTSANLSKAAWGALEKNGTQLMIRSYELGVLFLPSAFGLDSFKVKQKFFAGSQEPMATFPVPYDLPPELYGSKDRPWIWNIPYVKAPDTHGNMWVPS
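Enzyme-compound mixtures sat 15 min at room temperature, followed by a 5 min reaction with 15 nM final substrate and 10 min with AlphaScreen beads. Recombinant human Tdp1 was used at 1 nM final.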
HepG2 tox = kills HepG2 cells in TGF-b inhibitor counter-screen | HepG2 CAGA-GFP viability, ATP luminescence, 18 h | Potency, µM (highest dose often 46.1 µM), for inactives: top-dose activity change, negative = cytotoxicity, hits mostly cytotoxic | 410,000 tested, 0.76% active | AID 588856; note: potency is the fitted concentration of half-maximal effect
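HepG2 CAGA-GFP cells (1000/well, DMEM with 1% FBS) received compound, then TGF-beta at 500 pg/mL final, and were incubated 18 hours at 37 degrees C. Viability was read by CellTiter-Glo luminescence. Media-only wells were set as complete cell-killing and DMSO as no toxicity.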
TDP1 cell CPT = growth inhibition of DT40 Tdp1-/-;hTDP1 cells with camptothecin (screen for TDP1 inhibitors) | chicken DT40 Tdp1-/-;hTDP1 cells + 20 nM CPT, ATP luminescence, 48 h | 420,000 tested, 12% active | Potency, µM (highest dose often 46.2 µM), for the others: at the highest dose activity change, negative = growth inhibition, actives largely listed as inhibitors; note: potency is the fitted concentration of half-maximal effect; % is set by controls: 0 for no effect and ±100 for the full control effect; nearly all actives have a fitted effect of over 55% in size
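Chicken DT40 Tdp1-/- cells complemented with human TDP1, 400 cells/well, exposed to compounds plus 20 nM camptothecin for at least 48 h at 37 C; viability read as ATP content by CellTiter-Glo luminescence.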
IL-1B inflam inh = inflammasome signaling inhibition, IL-1 beta readout | THP-1 LPS/ATP IL-1B secretion, AlphaLISA, 16 h; hits give low values | activity change, % at 57.5 µM | 360,000 tested, 4.7% active | AID 743279; in the data active = activity change below about -50%; inconclusive = mostly about -30% to -49%; note: % is set by controls: 0 for no effect and ±100 for the full control effect
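Secreted IL-1B measured by AlphaLISA bead assay after 16 h compound exposure of THP-1 cells; compounds (final up to 57.5 uM) added 1 h before LPS (250 ng/mL) and ATP (1.25 mM) stimulation; lower signal means less secretion.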
DT40 TDP1 no CPT = qHTS for Inhibitors of human tyrosyl-DNA phosphodiesterase 1 (TDP1): qHTS in cells in absence of CPT; DT40 Tdp1-/- hTDP1 cells, no CPT, ATP luminescence, 48 h; Potency, µM (highest dose often 46.2 µM), without a hit: at the highest dose activity change, negative = growth inhibition, most hits filed as inhibitors; 420,000 tested, 15% active; note: potency is the fitted concentration of half-maximal effect; % is set by controls: 0 for no effect and ±100 for the full control effect; nearly all actives have a fitted effect of over 55% in size
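Stably hTDP1-transfected Tdp1-null chicken DT40 cells were treated with library compounds minus camptothecin and grown for at least 48 hr at 37 °C, after which cellular ATP was quantified by luminescence.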
TGFb SMAD3 inh = inhibitors of TGF-b signaling; Potency, µM (doses to about 46.1 µM), inactives show top-dose activity, negative = inhibition, most hits filed as inhibitors; 410,000 tested, 1.2% active; HepG2 CAGA-GFP TGF-b/SMAD3 reporter, GFP fluorescence, 18 h; TGF-beta stimulated, 500 pg/mL final; AID 588855; note: potency is the fitted concentration of half-maximal effect; % is set by controls: 0 for no effect and ±100 for the full control effect; nearly all actives have a fitted effect of over 65% in size
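HEPG2 CAGA-GFP, 1000 cells/well; 2 h settle, 37 C; cpd via pin tool; TGF-b 500 pg/mL final; 18 h, 37 C; GFP imaging ex488/em500-530; %Activity normalised to -TGF-b and +DMSO controls; CRC fit, curve class.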
Starred values were filed as active, the others as inactive; [ ] = another dose, or the depositor's remark. Hits are enriched below; roughly 18% of the tested compounds scored in any of these assays. Unless noted, calls come from the whole dose curve; as a rule, active = well fitted curve in the direction sought with a large enough effect; inconclusive = small, poorly fitted or top-dose-only effect, or another doubt; inactive = no such curve, though single readings can be large; an effect the other way counts as inactive or inconclusive.

How did Cc1ccccc1CNC(=O)c1ccc(Cl)c([N+](=O)[O-])c1 do in these assays?
TDP1 inh: 6%; HepG2 tox: 17%; TDP1 cell CPT: inconclusive; DT40 TDP1 no CPT: inconclusive; TGFb SMAD3 inh: -12%

How did CS(=O)(=O)N1CCN(C/C=C/c2ccccc2)CC1 do in these assays?
TDP1 inh: 0%; HepG2 tox: -19%; TDP1 cell CPT: -25%; IL-1B inflam inh: -15; DT40 TDP1 no CPT: inconclusive; TGFb SMAD3 inh: -15%

Results for CC1CN(C(=O)c2ccc(S(=O)(=O)Nc3cccc(C(F)(F)F)c3)cc2)CC(C)O1 (configuration not stated) ?
TDP1 inh: 1%; HepG2 tox: -9%; TDP1 cell CPT: -28%; IL-1B inflam inh: 4; DT40 TDP1 no CPT: inconclusive; TGFb SMAD3 inh: -2%

Results for Cc1cccc(-n2c(-c3ccco3)nc3c(cnn3-c3ccccc3C)c2=O)c1 ?
TDP1 inh: 5%; HepG2 tox: -35%; TDP1 cell CPT: 21µM*; DT40 TDP1 no CPT: inconclusive; TGFb SMAD3 inh: inconclusive

How did O=C(CNC(=O)c1ccco1)NCC(=O)OCC(=O)c1ccc(Cl)c([N+](=O)[O-])c1 do in these assays?
TDP1 inh: 5%; HepG2 tox: -31%; TDP1 cell CPT: inconclusive; IL-1B inflam inh: -22; DT40 TDP1 no CPT: inconclusive; TGFb SMAD3 inh: inconclusive

How did COc1ccc(C(=O)NCCNc2nc3c(C)cccc3cc2C#N)cc1 do in these assays?
HepG2 tox: -1%; TDP1 cell CPT: inconclusive; IL-1B inflam inh: inconclusive; DT40 TDP1 no CPT: 21µM*; TGFb SMAD3 inh: 21%

How did Cc1c(NC(=S)SCc2ccccc2)c(=O)n(-c2ccccc2)n1C do in these assays?
TDP1 inh: -1%; HepG2 tox: -27%; TDP1 cell CPT: -14%; IL-1B inflam inh: -23; DT40 TDP1 no CPT: 23µM*; TGFb SMAD3 inh: 4%

How did Cc1cc(C)cc(Nc2nc3ccccc3n3cnnc23)c1 do in these assays?
TDP1 inh: 8%; HepG2 tox: -40%; TDP1 cell CPT: inconclusive; DT40 TDP1 no CPT: inconclusive; TGFb SMAD3 inh: -10%

Results for COc1ccccc1N1C(=O)CC(Sc2n[nH]c(-c3cccc(C)c3)n2)C1=O (configuration not stated) ?
TDP1 inh: 1%; HepG2 tox: -56%; TDP1 cell CPT: 2.1µM*; IL-1B inflam inh: inactive; DT40 TDP1 no CPT: 2.1µM*; TGFb SMAD3 inh: inconclusive

How did O=C(Nc1cccc(F)c1)N1CCN(C/C=C/c2ccccc2)CC1 do in these assays?
TDP1 inh: 1%; HepG2 tox: -2%; TDP1 cell CPT: -7%; IL-1B inflam inh: -4; DT40 TDP1 no CPT: -14%; TGFb SMAD3 inh: inconclusive

Results for CC1CCCN(C(=O)C2CCN(S(=O)(=O)c3cccc4nonc34)CC2)C1 (configuration not stated) ?
TDP1 inh: 1%; HepG2 tox: 11%; TDP1 cell CPT: 2%; IL-1B inflam inh: 19; DT40 TDP1 no CPT: -24%; TGFb SMAD3 inh: 0%

What do the screens show for `O=C(/C=C\c1ccco1)Nc1nc(-c2ccccc2)cs1`?
TDP1 inh: 0%; HepG2 tox: 1%; TDP1 cell CPT: 18%; IL-1B inflam inh: 0; DT40 TDP1 no CPT: -17%; TGFb SMAD3 inh: 0%

Results for CC(C)NC(=O)C1(C)CSCC(=O)N1Cc1cccc(C(F)(F)F)c1 (configuration not stated) ?
TDP1 cell CPT: -3%; IL-1B inflam inh: 26; DT40 TDP1 no CPT: 2%

Results for CCOc1cc2c3c(c1)C(C)=CC(C)(C)N3C(=O)C2=O ?
TDP1 inh: 7%; HepG2 tox: 10%; TDP1 cell CPT: 3.3µM*; IL-1B inflam inh: 67; DT40 TDP1 no CPT: 2.6µM*; TGFb SMAD3 inh: inconclusive

How did CCOc1ccc(NC(=O)c2ccc3c(c2)CCN3S(C)(=O)=O)cc1 do in these assays?
HepG2 tox: -18%; TDP1 cell CPT: 1%; IL-1B inflam inh: -26; DT40 TDP1 no CPT: -13%; TGFb SMAD3 inh: -1%

Results for O=C(Nc1cnn(Cc2ccc(F)cc2)c1)c1cnccn1 ?
TDP1 inh: 7%; HepG2 tox: 5%; TDP1 cell CPT: -1%; IL-1B inflam inh: 21; DT40 TDP1 no CPT: 16%; TGFb SMAD3 inh: -2%

How did Cc1ccc(C(=O)Nc2ccc3c(c2)OCCO3)c(C)c1 do in these assays?
HepG2 tox: -30%; TDP1 cell CPT: inconclusive; IL-1B inflam inh: -24; DT40 TDP1 no CPT: inconclusive; TGFb SMAD3 inh: 10%

How did COc1ccc(CCNC(=O)C(=O)NCC2OCCN2S(=O)(=O)c2ccccc2)cc1 (configuration not stated) do in these assays?
HepG2 tox: 7%; TDP1 cell CPT: inconclusive; IL-1B inflam inh: -2; DT40 TDP1 no CPT: inconclusive; TGFb SMAD3 inh: -3%

How did CC1CCC(N2CC(=O)N(C3CCCC3)C(c3ccc(Cl)cc3)C2=O)CC1 (configuration not stated) do in these assays?
TDP1 inh: 10%; HepG2 tox: -3%; TDP1 cell CPT: inconclusive; DT40 TDP1 no CPT: 16µM*; TGFb SMAD3 inh: -1%

How did COc1cccc(NC(=O)/C(C#N)=C/c2c(C)n(Cc3ccccc3)c3ccccc23)c1 do in these assays?
TDP1 inh: 1%[12.3 µM]; HepG2 tox: -2%; TDP1 cell CPT: inconclusive; DT40 TDP1 no CPT: inconclusive; TGFb SMAD3 inh: 20%

Results for COc1cccc(C(=O)N2CCC[C@H]2C(=O)N2CCC[C@H]2C(=O)N[C@@H](C)c2ccccc2)c1 ?
TDP1 cell CPT: -15%; IL-1B inflam inh: 35; DT40 TDP1 no CPT: -24%

Results for CCCCC(CC)CNC(=O)CCCn1c(=O)[nH]c2ccsc2c1=O (configuration not stated) ?
TDP1 inh: 6%; HepG2 tox: -7%; TDP1 cell CPT: 15µM*; DT40 TDP1 no CPT: inconclusive; TGFb SMAD3 inh: inconclusive

Results for COc1ncc2nc(-c3cn(C)c4ccccc34)c(=O)n(C[C@H]3CCCO3)c2n1 ?
TDP1 cell CPT: 3%; DT40 TDP1 no CPT: 14%

How did COCC(=O)N1CCC2(CC1)CN(c1ccc(-c3ccccc3)cc1)C2 do in these assays?
TDP1 cell CPT: 8.2µM*; DT40 TDP1 no CPT: 5.8µM*

How did CC1CN(Cc2c(O)ccc3c(=O)c(-c4ccccc4)coc23)CC(C)O1 (configuration not stated) do in these assays?
TDP1 inh: 0%; HepG2 tox: 0%; TDP1 cell CPT: 3%; IL-1B inflam inh: -9; DT40 TDP1 no CPT: -30%; TGFb SMAD3 inh: -22%

How did O=[S@]1Oc2ccccc2-c2ccccc21 do in these assays?
HepG2 tox: -27%; TDP1 cell CPT: inconclusive; IL-1B inflam inh: inconclusive; DT40 TDP1 no CPT: 13µM*; TGFb SMAD3 inh: -27%

What do the screens show for `Cc1nc(-c2ccc(C)c(N3CCN(C(=O)Nc4ccccc4C(F)(F)F)CC3)c2)no1`?
TDP1 inh: 1%; HepG2 tox: -3%; TDP1 cell CPT: -16%; DT40 TDP1 no CPT: 1%; TGFb SMAD3 inh: -18%
